The full data set covers some 7,900 targets. This sample favours those with a hit. About 0.6% of all pairs of compound and target were hits. A number with no mark means an inactive call.
How the values were obtained:
Assay in all cases: log2 fold change, soluble protein after heating vs DMSO (PISA); higher = thermal stabilisation; K562 cells, 10 uM, 30 min; active = over 0.2 and 3.5 SD of the protein, either way, in both replicates (recomputed)
erlotinib = compound: C#Cc1cccc(Nc2ncnc3cc(OCCOC)c(OCCOC)cc23)c1 [erlotinib]
Procedure, shortened: (§1)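 Aliquots of K562 cells (2×10^6 cells/mL) treated with 10 μM compound for 30 min were heated for 3 min over 48°C-58°C. After pooling and extraction in PBS with 0.5% NP-40 at 4°C, soluble protein from a 21,000xg, 90 min spin was quantified by TMTpro 16plex LC-MS/MS with channel sums equalised. Thermal stability is expressed against control samples, from duplicates, as a log2 fold change.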

[1] = compound: C/C(=N\NC(=O)C1=CC(=CC=C1)S(=O)(=O)N2CCOCC2)/C3=C(C=CC(=C3)Cl)O
Procedure, shortened: as §1

[2] = compound: C1=CC(=C(C=C1Cl)C2=NC3=NC=CN=C3C(=N2)NC4=CC=NC=C4)F
Procedure, shortened: as §1

[3] = compound: C1=CC(=CC=C1C2=NC3=C(N2)C=C(C=C3)C(=O)N)OC4=CC=C(C=C4)Cl
Procedure, shortened: as §1

[4] = compound: C1=CC2=C(C=CC(=C2)/C=C\3/C(=O)NC(=NCC4=CC=CS4)S3)N=C1
Procedure, shortened: as §1

[5] = compound: C1=CC2=NC=CN=C2C=C1/C=C/3\C(=O)NC(=O)S3
Procedure, shortened: as §1

[6] = compound: C1=CC=C(C=C1)C2=NC(=C(N2)C3=CC=NC=C3)C4=CC(=C(C=C4)Cl)O
Procedure, shortened: as §1

[7] = compound: C1=CC=C2C(=C1)C3=NNC4=CC=CC(=C43)C2=O
Procedure, shortened: as §1

[8] = compound: C1CCN(C1)C(=O)NC2=CC=CC(=C2)NC3=NC=C(C(=N3)NCCC4=CN=CN4)Br
Procedure, shortened: as §1

[9] = compound: C1CN(CCC1(CC2=CC=C(C=C2)Cl)N)C3=NC=NC4=C3C=CN4
Procedure, shortened: as §1

IRAK-1-4 Inhibitor I = compound: C1COCCN1CCN2C3=CC=CC=C3N=C2NC(=O)C4=CC(=CC=C4)[N+](=O)[O-] [IRAK-1-4 Inhibitor I]
Procedure, shortened: as §1

ibrutinib = compound: C=CC(=O)N1CCC[C@@H](n2nc(-c3ccc(Oc4ccccc4)cc3)c3c(N)ncnc32)C1 [ibrutinib]
Procedure, shortened: as §1

[10] = compound: CC(=O)c1cnc2ccc(-c3cc(Cl)c(O)c(Cl)c3)nc2c1N[C@H]1CC[C@H](CN(C)C)CC1
Procedure, shortened: as §1

ralimetinib = compound: CC(C)(C)Cn1c(N)nc2ccc(-c3[nH]c(C(C)(C)C)nc3-c3ccc(F)cc3)nc21 [ralimetinib]
Procedure, shortened: as §1

[11] = compound: CC(C)(O)CC(=O)NCCn1ccc2ncnc(Nc3ccc(Oc4cccc(C(F)(F)F)c4)c(Cl)c3)c21
Procedure, shortened: as §1

[12] = compound: CC(C)C1=C2N=C(C=C(N2N=C1)NCC3=CC=CC=C3)NCCCCCCN
Procedure, shortened: as §1

[13] = compound: CC(C)C[C@@H](C=O)NC(=O)[C@H](CC(C)C)NC(=O)[C@H](CC(C)C)NC(=O)OCc1ccccc1
Procedure, shortened: as §1

pinometostat = compound: CC(C)N(C[C@H]1O[C@@H](n2cnc3c(N)ncnc32)[C@H](O)[C@@H]1O)[C@H]1C[C@@H](CCc2nc3cc(C(C)(C)C)ccc3[nH]2)C1 [pinometostat]
Procedure, shortened: as §1

[14] = compound: CC1=C(C(CC(=O)N1)C2=CC=C(C=C2)C(F)(F)F)C(=O)NC3=C(C=C4C(=C3)C=NN4)F
Procedure, shortened: as §1

[15] = compound: CC1=C(C2=C(C=C1)C(=O)C3=CC=CC=C3N2CCCN)C
Procedure, shortened: as §1

Chain of UniProt O15254 (O15254 whole entry, looked up): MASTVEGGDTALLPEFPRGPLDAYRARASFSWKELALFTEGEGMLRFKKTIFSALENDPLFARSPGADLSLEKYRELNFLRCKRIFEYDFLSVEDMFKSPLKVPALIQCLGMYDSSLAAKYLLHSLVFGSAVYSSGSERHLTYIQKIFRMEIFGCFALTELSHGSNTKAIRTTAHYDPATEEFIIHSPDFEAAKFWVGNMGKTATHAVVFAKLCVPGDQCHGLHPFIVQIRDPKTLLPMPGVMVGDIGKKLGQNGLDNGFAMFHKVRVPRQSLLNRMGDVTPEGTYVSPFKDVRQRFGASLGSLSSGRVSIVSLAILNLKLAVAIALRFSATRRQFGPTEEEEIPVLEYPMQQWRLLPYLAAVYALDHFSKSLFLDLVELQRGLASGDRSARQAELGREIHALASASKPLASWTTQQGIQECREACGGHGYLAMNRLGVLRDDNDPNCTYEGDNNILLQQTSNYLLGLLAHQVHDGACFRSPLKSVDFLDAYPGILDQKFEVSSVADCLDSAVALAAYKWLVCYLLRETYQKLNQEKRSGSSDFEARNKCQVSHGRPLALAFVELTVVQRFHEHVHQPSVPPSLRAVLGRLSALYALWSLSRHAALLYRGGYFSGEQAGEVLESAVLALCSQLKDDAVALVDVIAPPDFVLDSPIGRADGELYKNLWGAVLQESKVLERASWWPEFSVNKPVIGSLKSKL
Chain of UniProt O00170 (O00170 whole entry, looked up): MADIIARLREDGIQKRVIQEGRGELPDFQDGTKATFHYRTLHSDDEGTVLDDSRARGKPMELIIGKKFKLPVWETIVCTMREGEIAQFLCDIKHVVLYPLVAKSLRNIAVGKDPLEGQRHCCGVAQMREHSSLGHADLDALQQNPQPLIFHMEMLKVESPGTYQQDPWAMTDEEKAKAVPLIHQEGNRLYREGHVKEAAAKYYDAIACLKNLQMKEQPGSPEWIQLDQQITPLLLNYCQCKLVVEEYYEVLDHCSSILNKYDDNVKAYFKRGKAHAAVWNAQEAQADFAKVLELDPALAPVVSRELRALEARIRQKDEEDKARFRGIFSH
Chain of UniProt Q99758 (Q99758 whole entry, looked up): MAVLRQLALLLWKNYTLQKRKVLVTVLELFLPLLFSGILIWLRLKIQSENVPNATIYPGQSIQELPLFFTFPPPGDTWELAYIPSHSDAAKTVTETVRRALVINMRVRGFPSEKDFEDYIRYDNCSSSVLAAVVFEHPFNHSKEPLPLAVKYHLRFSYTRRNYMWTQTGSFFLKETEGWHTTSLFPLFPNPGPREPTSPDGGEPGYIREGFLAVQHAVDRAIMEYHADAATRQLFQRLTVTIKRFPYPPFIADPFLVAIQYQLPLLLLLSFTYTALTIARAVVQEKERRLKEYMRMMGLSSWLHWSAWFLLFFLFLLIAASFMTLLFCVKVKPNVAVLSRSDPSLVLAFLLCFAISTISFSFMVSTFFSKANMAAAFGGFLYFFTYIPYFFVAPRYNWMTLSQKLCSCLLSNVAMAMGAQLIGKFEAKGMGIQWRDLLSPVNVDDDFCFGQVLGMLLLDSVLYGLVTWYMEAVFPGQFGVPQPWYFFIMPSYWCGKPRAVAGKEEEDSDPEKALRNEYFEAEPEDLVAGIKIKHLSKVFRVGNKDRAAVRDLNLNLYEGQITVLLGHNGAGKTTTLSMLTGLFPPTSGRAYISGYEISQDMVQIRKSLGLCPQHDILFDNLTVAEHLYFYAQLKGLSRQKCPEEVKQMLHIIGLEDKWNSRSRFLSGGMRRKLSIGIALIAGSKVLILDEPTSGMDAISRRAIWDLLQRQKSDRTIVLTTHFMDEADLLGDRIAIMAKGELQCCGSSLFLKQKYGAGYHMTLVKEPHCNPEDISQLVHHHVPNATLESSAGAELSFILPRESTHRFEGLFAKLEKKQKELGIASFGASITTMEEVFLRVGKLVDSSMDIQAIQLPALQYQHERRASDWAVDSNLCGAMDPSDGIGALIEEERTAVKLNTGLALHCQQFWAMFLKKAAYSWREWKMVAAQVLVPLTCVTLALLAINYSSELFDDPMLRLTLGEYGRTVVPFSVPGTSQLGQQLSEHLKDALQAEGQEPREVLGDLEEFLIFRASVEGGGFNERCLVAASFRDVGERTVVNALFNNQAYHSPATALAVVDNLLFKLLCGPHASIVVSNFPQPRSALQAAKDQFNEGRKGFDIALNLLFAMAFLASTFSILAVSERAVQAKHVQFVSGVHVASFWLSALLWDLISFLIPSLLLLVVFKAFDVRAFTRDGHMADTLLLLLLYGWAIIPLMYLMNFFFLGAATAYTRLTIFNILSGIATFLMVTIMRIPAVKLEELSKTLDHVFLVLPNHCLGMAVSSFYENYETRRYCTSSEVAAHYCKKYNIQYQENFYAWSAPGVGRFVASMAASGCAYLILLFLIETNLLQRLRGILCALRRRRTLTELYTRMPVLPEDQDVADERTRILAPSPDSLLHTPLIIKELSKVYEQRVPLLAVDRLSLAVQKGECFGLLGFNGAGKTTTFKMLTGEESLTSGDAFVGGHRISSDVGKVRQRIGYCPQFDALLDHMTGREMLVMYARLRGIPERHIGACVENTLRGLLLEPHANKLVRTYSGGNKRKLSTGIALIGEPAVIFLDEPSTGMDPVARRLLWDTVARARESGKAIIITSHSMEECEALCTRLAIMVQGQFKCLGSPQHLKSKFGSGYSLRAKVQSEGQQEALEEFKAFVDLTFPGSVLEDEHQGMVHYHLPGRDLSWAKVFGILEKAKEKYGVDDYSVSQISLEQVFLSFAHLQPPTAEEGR
Chain of UniProt Q9UKV5 (Q9UKV5 whole entry, looked up): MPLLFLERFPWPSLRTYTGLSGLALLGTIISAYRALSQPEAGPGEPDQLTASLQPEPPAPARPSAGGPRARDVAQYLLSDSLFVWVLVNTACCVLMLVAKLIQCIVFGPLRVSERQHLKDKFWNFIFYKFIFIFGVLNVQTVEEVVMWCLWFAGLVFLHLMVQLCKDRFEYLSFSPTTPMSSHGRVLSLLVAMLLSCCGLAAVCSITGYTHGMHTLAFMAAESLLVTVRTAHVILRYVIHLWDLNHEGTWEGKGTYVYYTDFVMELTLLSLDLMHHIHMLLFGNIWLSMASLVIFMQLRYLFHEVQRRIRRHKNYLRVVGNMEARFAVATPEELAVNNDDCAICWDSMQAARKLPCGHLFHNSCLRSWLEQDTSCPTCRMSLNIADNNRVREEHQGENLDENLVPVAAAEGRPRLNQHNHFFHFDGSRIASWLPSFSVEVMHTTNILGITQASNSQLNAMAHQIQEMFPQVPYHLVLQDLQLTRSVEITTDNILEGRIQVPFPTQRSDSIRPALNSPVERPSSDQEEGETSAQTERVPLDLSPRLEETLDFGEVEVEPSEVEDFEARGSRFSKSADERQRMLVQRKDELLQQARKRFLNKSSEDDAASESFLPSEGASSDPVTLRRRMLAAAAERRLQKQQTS
Chain of UniProt Q04771 (Q04771 whole entry, looked up): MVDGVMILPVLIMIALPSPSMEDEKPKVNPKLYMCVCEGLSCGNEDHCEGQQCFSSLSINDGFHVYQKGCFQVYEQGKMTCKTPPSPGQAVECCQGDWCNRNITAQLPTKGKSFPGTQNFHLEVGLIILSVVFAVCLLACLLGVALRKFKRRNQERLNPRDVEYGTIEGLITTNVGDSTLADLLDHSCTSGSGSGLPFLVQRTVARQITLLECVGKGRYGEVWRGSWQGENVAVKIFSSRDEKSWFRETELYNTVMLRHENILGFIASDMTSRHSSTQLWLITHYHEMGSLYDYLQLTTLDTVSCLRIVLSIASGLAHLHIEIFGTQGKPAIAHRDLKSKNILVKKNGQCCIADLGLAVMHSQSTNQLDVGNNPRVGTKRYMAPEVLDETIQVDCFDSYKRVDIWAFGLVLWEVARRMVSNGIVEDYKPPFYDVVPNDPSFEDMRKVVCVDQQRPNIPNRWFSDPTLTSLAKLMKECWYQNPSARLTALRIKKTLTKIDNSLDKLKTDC
Chain of UniProt P10398 (P10398 whole entry, looked up): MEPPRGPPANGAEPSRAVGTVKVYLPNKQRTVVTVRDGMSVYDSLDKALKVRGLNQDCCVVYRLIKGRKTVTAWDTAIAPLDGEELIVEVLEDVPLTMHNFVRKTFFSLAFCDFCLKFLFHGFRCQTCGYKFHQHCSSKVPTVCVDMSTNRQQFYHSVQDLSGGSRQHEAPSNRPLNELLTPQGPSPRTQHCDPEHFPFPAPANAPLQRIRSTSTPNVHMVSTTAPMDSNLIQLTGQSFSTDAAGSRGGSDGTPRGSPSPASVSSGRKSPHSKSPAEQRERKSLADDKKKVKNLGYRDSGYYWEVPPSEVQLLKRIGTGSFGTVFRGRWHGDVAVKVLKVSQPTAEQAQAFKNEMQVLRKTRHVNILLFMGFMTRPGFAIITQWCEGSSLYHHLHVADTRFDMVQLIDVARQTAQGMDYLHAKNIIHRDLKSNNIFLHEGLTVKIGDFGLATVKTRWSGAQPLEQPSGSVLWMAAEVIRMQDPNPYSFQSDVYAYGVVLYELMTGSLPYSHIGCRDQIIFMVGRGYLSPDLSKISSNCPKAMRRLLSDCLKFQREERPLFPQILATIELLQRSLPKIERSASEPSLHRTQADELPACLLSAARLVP
Chain of UniProt Q9BRQ8 (Q9BRQ8 whole entry, looked up): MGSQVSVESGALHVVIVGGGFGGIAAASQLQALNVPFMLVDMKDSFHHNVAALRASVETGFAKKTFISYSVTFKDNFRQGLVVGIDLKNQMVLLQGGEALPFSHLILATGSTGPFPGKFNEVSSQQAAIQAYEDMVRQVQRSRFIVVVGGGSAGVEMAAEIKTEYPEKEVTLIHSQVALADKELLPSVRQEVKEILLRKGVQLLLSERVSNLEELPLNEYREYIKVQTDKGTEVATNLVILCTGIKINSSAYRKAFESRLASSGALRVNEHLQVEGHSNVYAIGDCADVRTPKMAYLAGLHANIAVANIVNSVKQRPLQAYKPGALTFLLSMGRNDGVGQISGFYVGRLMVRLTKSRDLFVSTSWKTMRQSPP

Work on ARAF (UniProt P10398) yielded a log2 fold change (erlotinib) of 0.014, a log2 fold change [1] of 0.096 and a log2 fold change [2] of 0.061. It also gave a log2 fold change [3] of 0.014, a log2 fold change [4] of 0.26 and a log2 fold change [5] of -0.012. The log2 fold change [6] was 0.077, the log2 fold change [7] was -0.187 and the log2 fold change [8] was -0.017. For the same target, the log2 fold change [9] was 0.035, the log2 fold change (IRAK-1-4 Inhibitor I) was 0.011 and the log2 fold change (ibrutinib) was 0.005. It also gave a log2 fold change [10] of -0.13, a log2 fold change (ralimetinib) of 0.097 and a log2 fold change [11] of -0.064. The log2 fold change [12] was -0.056, the log2 fold change [13] was 0.021 and the log2 fold change (pinometostat) was 0.043. It also gave a log2 fold change [14] of -0.018 and a log2 fold change [15] of 0.041.

With ACOX3 (UniProt O15254) the log2 fold change (erlotinib) was 0.158, the log2 fold change [1] was -0.157 and the log2 fold change [2] was -0.068. For the same target, the log2 fold change [3] was 0.007, the log2 fold change [4] was -0.122 and the log2 fold change [5] was -0.026. The log2 fold change [7] was 0.071, the log2 fold change [8] was 0.153 and the log2 fold change [9] was 0.054. The log2 fold change (IRAK-1-4 Inhibitor I) was 0.095, the log2 fold change (ibrutinib) was 0.035 and the log2 fold change [10] was -0.177. The log2 fold change [11] was 0.061, the log2 fold change [12] was 0.022 and the log2 fold change (pinometostat) was -0.021. It also gave a log2 fold change [14] of -0.081 and a log2 fold change [15] of -0.051.

Target ACVR1 (UniProt Q04771) has a log2 fold change (erlotinib) of -0.101, a log2 fold change [1] of -0.051 and a log2 fold change [2] of 0.021. It also gave a log2 fold change [3] of 0.031, a log2 fold change [4] of -0.021 and a log2 fold change [7] of 0.136. For the same target, the log2 fold change [8] was -0.326, the log2 fold change [9] was 0.035 and the log2 fold change [10] was 0.873 (active). The log2 fold change [11] was -0.158, the log2 fold change [12] was 0.06 and the log2 fold change [15] was 0.127.

For AIFM2 (UniProt Q9BRQ8), the log2 fold change (erlotinib) was -0.038, the log2 fold change [1] was 0.045 and the log2 fold change [2] was -0.001. It also gave a log2 fold change [3] of 0.064, a log2 fold change [4] of -0.025 and a log2 fold change [5] of -0.032. The log2 fold change [6] was 0.041, the log2 fold change [7] was 0.172 and the log2 fold change [8] was -0.045. For the same target, the log2 fold change [9] was 0.064, the log2 fold change (IRAK-1-4 Inhibitor I) was 0.011 and the log2 fold change (ibrutinib) was -0.008. The log2 fold change [10] was 0, the log2 fold change (ralimetinib) was -0.005 and the log2 fold change [11] was 0.189. It also gave a log2 fold change [12] of 0.161, a log2 fold change [13] of -0.061 and a log2 fold change (pinometostat) of 0.044. The log2 fold change [14] was -0.062 and the log2 fold change [15] was 0.021.

AMFR (UniProt Q9UKV5) gave a log2 fold change (erlotinib) of 0.116, a log2 fold change [1] of 0 and a log2 fold change [2] of -0.022. For the same target, the log2 fold change [3] was -0.062, the log2 fold change [4] was -0.046 and the log2 fold change [5] was 0.058. The log2 fold change [6] was 0.026, the log2 fold change [7] was -0.062 and the log2 fold change [8] was 0.002. For the same target, the log2 fold change [9] was -0.009, the log2 fold change (IRAK-1-4 Inhibitor I) was -0.083 and the log2 fold change (ibrutinib) was -0.039. The log2 fold change [10] was 0.07, the log2 fold change (ralimetinib) was 0.117 and the log2 fold change [11] was -0.034. The log2 fold change [12] was -0.375 (active), the log2 fold change [13] was 0.12 and the log2 fold change (pinometostat) was 0.077. It also gave a log2 fold change [14] of -0.011 and a log2 fold change [15] of 0.019.

BRD8 isoform 2 (UniProt Q9H0E9) gave a log2 fold change (erlotinib) of 0.157, a log2 fold change [1] of 0.016 and a log2 fold change [2] of 0.029. It also gave a log2 fold change [3] of 0.082, a log2 fold change [4] of 0.035 and a log2 fold change [5] of 0.055. It also gave a log2 fold change [6] of -0.152, a log2 fold change [7] of -0.044 and a log2 fold change [8] of -0.027. The log2 fold change [9] was 0.021, the log2 fold change (IRAK-1-4 Inhibitor I) was 0.028 and the log2 fold change (ibrutinib) was 0. It also gave a log2 fold change [10] of 0.036, a log2 fold change (ralimetinib) of -0.103 and a log2 fold change [11] of 0.021. For the same target, the log2 fold change [12] was -0.003, the log2 fold change [13] was 0.093 and the log2 fold change (pinometostat) was 0.01. The log2 fold change [15] was -0.071.

ABCA3 (UniProt Q99758) showed a log2 fold change (erlotinib) of 0.011, a log2 fold change [1] of 0.087 and a log2 fold change [2] of 0.002. The log2 fold change [3] was 0.057, the log2 fold change [4] was -0.027 and the log2 fold change [5] was -0.056. The log2 fold change [6] was 0.01, the log2 fold change [7] was 0.031 and the log2 fold change [8] was 0.094. For the same target, the log2 fold change [9] was -0.034, the log2 fold change (IRAK-1-4 Inhibitor I) was -0.012 and the log2 fold change (ibrutinib) was -0.051. It also gave a log2 fold change [10] of -0.005, a log2 fold change (ralimetinib) of -0.096 and a log2 fold change [11] of -0.096. The log2 fold change [12] was -0.007, the log2 fold change [13] was -0.017 and the log2 fold change (pinometostat) was 0.203. For the same target, the log2 fold change [15] was 0.054.

AIP (UniProt O00170) gave a log2 fold change (erlotinib) of 0.035, a log2 fold change [1] of 0.096 and a log2 fold change [2] of 0.133. The log2 fold change [3] was -0.006, the log2 fold change [4] was 0.042 and the log2 fold change [5] was 0.048. For the same target, the log2 fold change [6] was -0.01, the log2 fold change [7] was 0.011 and the log2 fold change [8] was 0.005. The log2 fold change [9] was -0.026, the log2 fold change (IRAK-1-4 Inhibitor I) was 0 and the log2 fold change (ibrutinib) was -0.047. It also gave a log2 fold change [10] of 0.007, a log2 fold change (ralimetinib) of 0.006 and a log2 fold change [11] of -0.094. It also gave a log2 fold change [12] of -0.074, a log2 fold change [13] of -0.018 and a log2 fold change (pinometostat) of -0.027. The log2 fold change [14] was -0.035 and the log2 fold change [15] was -0.026.
